Some of the results follow. Entries that show only a call come without a potency. Records with an inconclusive call do not appear. Active and inactive are the calls of the source. The call rests on the fitted dose curve; in most records, active means well fitted cell-killing curve with a large enough effect; inconclusive means small, poorly fitted or top-dose-only effect, or effect the other way, or another doubt; inactive means no such curve, though single readings can be large or run the other way.
experiment: qHTS screen for small molecules that inhibit ELG1-dependent DNA repair: Hit Confirmation with 5FU Viability (AID 624250); conditions: cell viability with 5-FU; series mostly up to 46.1 µM
From the text: Cancer cells divide rapidly compared to normal cells in the body. During cell division, cancer cells need to duplicate their genome by DNA replication. The failure of genome duplication leads to cancer cells' death. Therefore, inhibitors of DNA replication could specifically kill cancer cells. Based on this concept, many chemotherapeutic agents were developed and have been used to treat cancer patients. However, there are a limited number of agents available in the clinical setting, and some of those that do exist have low efficacy and severe side effects. Therefore, if we can find the compounds that effectively block DNA replication either by directly damaging DNA or by inhibiting other cellular mechanisms, the options for cancer treatment will be broadened. With this in mind, we developed a quantitative high-throughput ELG1-luciferase reporter gene assay. Small molecules that specifically block ELG1 function in response to DNA damage can be identified by monitoring the suppression of luciferase activity. Since ELG1 defines a pathway for repairing DNA damage, agents blocking ELG1 function can be used to sensitize cancer cells to chemotherapeutic agents whose mechanism of action involves the induction of DNA damage.
NIH Molecular Libraries Probe Production Network [MLPCN]
NIH Chemical Genomics Center [NCGC]
Assay Provider: Kyungjae Myung, NHGRI, NIH
ELG1-luc HEK293T cells will be seeded in 1536-well plates at a density of 2,000 cells/well. Approximately 5 hours after plating, compounds will be added to the plate by pin tool transfer and 5-fluorouridine will be added by FRD dispenser (final concentration of 5-fluorouridine =10 µM). 16 hours following the addition of the compounds, cell viability will be measured using Cell Titer Glo.
Potency means the concentration at half of the fitted maximal effect.

Row | Structure (SMILES) | Potency
1 | COc1cc(N)c(Cl)cc1C(=O)OCC(=O)c1ccc2c(c1)NC(=O)CO2 | inactive
2 | Cc1nnc(N/N=C/c2ccccn2)[nH]c1=O | inactive
3 | CC(=O)c1c(C)n(-c2ccc(C)cc2)c2ccc(O)cc12 | inactive
4 | CC(=O)[O][Sn]([c]1ccccc1)([c]1ccccc1)[c]1ccccc1 | 2810 nM (active)
5 | C[C@@H]1C[C@H]2CC[C@H](O2)[C@H](C)C(=O)O[C@@H](C)C[C@@H]2CC[C@@H](O2)[C@@H](C)C(=O)O[C@H](C)C[C@H]2CC[C@H](O2)[C@H](C)C(=O)O[C@@H](C)C[C@@H]2CC[C@@H](O2)[C@@H](C)C(=O)O1 | inactive
6 | CC(C)(CNC(=O)c1ccc(Cl)c(S(=O)(=O)N2CCc3ccccc3C2)c1)N1CCOCC1 | inactive
7 | OCCCNc1nccc(-c2cc(Nc3cccc(Cl)c3)ncn2)n1 | inactive
8 | COc1ccc(S(=O)(=O)Nc2ccc3oc(C)c(C(C)=O)c3c2)cc1 | inactive
9 | Clc1ccc2nc(-c3ccccc3)nc(C(Cl)Cl)c2c1 | inactive
10 | COc1ccc(NS(=O)(=O)c2ccc(Oc3c(C#N)cccc3C#N)cc2)cc1 | inactive
11 | NC(=O)c1sc2nc3c(c(-c4ccccc4)c2c1N)CCC3 | inactive
12 | CCc1ccc(N(CC)c2ncnc3nc[nH]c23)cc1 | inactive
13 | COc1ccc(CNc2ncnc3ccccc23)cc1 | inactive
14 | COc1ccccc1C(=O)Nc1ccc(C)c(S(=O)(=O)N2CCCCC2)c1 | inactive
15 | O=C(C1CCCN(S(=O)(=O)c2ccccc2)C1)N1CCN(c2ccc(F)cc2)CC1 (stereo unspecified) | inactive
16 | COc1ccc(Nc2cc(=O)oc3ccccc23)cc1 | inactive

Source: PubChem BioAssay (NCATS)
